Where “and” joins values, the source holds several entries; their conditions need not be identical. Identical values can stand only once. The whole screen tested about 5,500 compounds, of which about 2,000 (36%) were called active. About 18% were inconclusive and are not listed. No stated cut-off is given here; in the data, active means normalized growth mostly below about 0.91 (no sharp cut-off); inconclusive means no clear call, values can overlap the other calls; inactive means mostly above about 0.92. Some of the results follow.
Assay: chemical genetic growth profiling, strain panel (AID 1159580);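 further: tested at 20 µM; growth read once vehicle control cultures reached saturation at 30 °C; 1 = growth at the plate median or of vehicle wells; lower values mean less growth of the strain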
Settings: S. cerevisiae deletion strains, growth OD

Measured: normalized growth

C=C1c2c(Cl)ccc(O)c2C(O)=C2C(=O)[C@]3(O)C(O)=C(C(N)=O)C(=O)[C@@H](N(C)C)[C@@H]3[C@@H](O)[C@H]12
inactive: locus YAL013W, strain DEP1, active compounds read low 0.972 | locus YAL021C, strain ccr4, active compounds read low 0.964 | locus YAL026C, strain drs2, active compounds read low 0.934 | locus YAL030W, strain snc1, active compounds read low 0.981 | locus YBL061C, strain skt5, active compounds read low 0.976 | locus YBR009C, strain hhf1, active compounds read low 0.958 | locus YBR021W, strain FUR4, active compounds read low 0.914 | locus YBR023C, strain chs3, active compounds read low 0.966 | locus YBR171W, strain sec66, active compounds read low 0.999 | locus YBR229C, strain ROT2, active compounds read low 0.977 | locus YBR231C, strain swc5, active compounds read low 0.978 | locus YBR279W, strain paf1, active compounds read low 0.956 | locus YCL011C, strain gbp2, active compounds read low 0.935 | locus YCL016C, strain dcc1, active compounds read low 0.936 | locus YCL029C, strain bik1, active compounds read low 0.948 | locus YCL061C, strain MRC1, active compounds read low 0.954 | locus YCL069W, strain vba3, active compounds read low 0.977 | locus YCR088W, strain abp1, active compounds read low 0.981 | locus YDL005C, strain med2, active compounds read low 0.99 | locus YDL035C, strain GPR1, active compounds read low 0.954 | locus YDL040C, strain nat1, active compounds read low 0.993 | locus YDL074C, strain BRE1, active compounds read low 0.946 | locus YDL101C, strain DUN1, active compounds read low 0.965 | locus YDL134C, strain PPH21, active compounds read low 0.909 | locus YDL185W, strain tfp1, active compounds read low 0.961 | locus YDL192W, strain arf1, active compounds read low 0.95 | locus YDR001C, strain nth1, active compounds read low 0.973 | locus YDR069C, strain doa4, active compounds read low 0.965 | locus YDR101C, strain arx1, active compounds read low 0.961 | locus YDR137W, strain rgp1, active compounds read low 0.977 | locus YDR150W, strain NUM1, active compounds read low 0.98 | locus YDR159W, strain sac3, active compounds read low 0.966 | locus YDR162C, strain NBP2, active compounds read low 0.945 | locus YDR195W, strain ref2 1.01 | locus YDR297W, strain sur2, active compounds read low 0.981 | locus YDR318W, strain mcm21, active compounds read low 0.947 | locus YDR334W, strain swr1, active compounds read low 0.949 | locus YDR335W, strain msn5, active compounds read low 0.967 | locus YDR388W, active compounds read low 0.986 | locus YDR392W, strain spt3, active compounds read low 0.849 | locus YDR502C, strain sam2, active compounds read low 0.98 | locus YEL003W, strain gim4, active compounds read low 0.967 | locus YEL037C, strain rad23, active compounds read low 0.962 | locus YEL061C, strain CIN8 (second series), active compounds read low 0.974 | locus YEL061C, strain CIN8, active compounds read low 0.976 | locus YER016W, strain bim1, active compounds read low 0.964 | locus YER110C, active compounds read low 0.989 | locus YER111C, strain swi4, active compounds read low 0.949 | locus YER155C, strain BEM2 (second series), active compounds read low 0.947 | locus YER155C, strain BEM2, active compounds read low 0.992 | locus YER167W, strain BCK2, active compounds read low 0.962 | locus YFR010W, strain ubp6, active compounds read low 0.958 | locus YGL078C, strain dbp3, active compounds read low 0.964 | locus YGL086W, strain mad1, active compounds read low 0.964 | locus YGL167C, strain pmr1, active compounds read low 0.971 | locus YGL173C, strain kem1, active compounds read low 0.983 | locus YGL227W, strain vid30, active compounds read low 0.997 | locus YGL240W, strain doc1, active compounds read low 1.01 | locus YGL248W, strain PDE1, active compounds read low 0.916 | locus YGL253W, strain hxk2, active compounds read low 0.968 | locus YGR078C, strain PAC10, active compounds read low 0.882 | locus YGR135W, strain pre9, active compounds read low 0.94 | locus YGR229C, strain SMI1, active compounds read low 0.957 | locus YGR252W, strain gcn5, active compounds read low 0.967 | locus YHR013C, strain ard1, active compounds read low 0.975 | locus YHR027C, strain rpn1, active compounds read low 0.962 | locus YHR030C, strain SLT2, active compounds read low 0.969 and 0.993 | locus YHR079C, strain IRE1 (second series), active compounds read low 0.961 | locus YHR079C, strain IRE1, active compounds read low 0.985 | locus YHR094C, strain hxt1, active compounds read low 0.974 | locus YHR129C, strain ARP1, active compounds read low 0.958 | locus YHR142W, strain chs7, active compounds read low 0.981 | locus YHR200W, strain rpn10, active compounds read low 0.952 | locus YIL066C, strain RNR3, active compounds read low 0.915 | locus YIL073C, strain SPO22, active compounds read low 0.952 | locus YIL125W, strain kgd1, active compounds read low 0.98 | locus YIR030C, strain dcg1, active compounds read low 0.98 | locus YJL092W, strain hpr5, active compounds read low 0.966 | locus YJL095W, strain BCK1 (second series), active compounds read low 0.976 | locus YJL095W, strain BCK1, active compounds read low 0.898 and 0.992 | locus YJL115W, strain asf1, active compounds read low 0.979 | locus YJL129C, strain trk1, active compounds read low 1.01 | locus YJL134W, strain LCB3, active compounds read low 0.98 | locus YJL154C, strain vps35, active compounds read low 0.985 | locus YJL164C, strain tpk1, active compounds read low 0.928 | locus YJL166W, strain qcr8, active compounds read low 0.976 | locus YJL168C, strain set2, active compounds read low 0.974 | locus YJL187C, strain SWE1 (second series), active compounds read low 0.885 | locus YJR043C, strain POL32, active compounds read low 0.879 | locus YJR066W, strain TOR1, active compounds read low 0.951
active: locus YER015W, strain faa2, active compounds read low 0.912
